HCV inhibitor = HCV inhibition | Huh7.5.1 HCVcc-Cre infection, luciferase reporter, 44 h | Potency, µM (titrated, usually from 41.8 µM), hits mostly inhibitors | actives 3.4% (n = 340,000); active = well fitted inhibition curve with a large enough effect; inconclusive = small, poorly fitted or top-dose-only effect, or another doubt; inactive = no such curve, though single readings can be large or run the other way
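Luciferase read-out (15 sec integration) after a 15 min room-temperature substrate step quantifies HCVcc-Cre infection. Cells, 1,000 per well, had compound added 4 h post-plating, then virus at ~0.5 moi, and were cultured 44 h.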
LASV entry inh = Lassa virus entry inhibition; AID 540256; Potency, µM (highest dose often 37.9 µM), actives largely listed as inhibitors; actives 1.2% (n = 300,000); Lassa virus pseudotype entry inhibition, cell reporter; calls by dose curve; tested in HEK293 cells; also: nearly all actives have a fitted effect of over 50% in size
Marburg entry inh = Marburg virus entry inhibition | Potency, µM (doses to about 37.8 µM), most hits filed as inhibitors | AID 540276 | actives 1.8% (n = 300,000) | Marburg virus pseudotyped entry inhibition, cell reporter; calls by dose curve; tested in HEK293 cells
FMDV inh = foot and mouth disease virus antiviral activity | FMDV antiviral cell-based qHTS | Potency, µM (highest dose often 57.9 µM), most hits filed as inhibitors | actives 1.2% (n = 410,000) | AID 1159524; calls by dose curve; tested in HEK293T cells; also: read-out not given here; nearly all actives have a fitted effect of over 45% in size
Cycloheximide cs = affects cycloheximide protein synthesis inhibition readout, counter-screen; cell reporter, cycloheximide protein synthesis inhibition counterscreen; max response, %; actives 12% (n = 300,000); in the data active = max response mostly above about 13%, no sharp cut-off; inactive = mostly below about 14%; also: read at 38.3 µM for the half of the compounds with a filed dose
Shiga inhibitor = Shiga toxin inhibition | Vero cells, Shiga toxin protein synthesis inhibition reporter | inhibition, % at 38.7 µM | actives 9.2% (n = 290,000); in the data active = inhibition mostly above about 28%, no sharp cut-off; inactive = mostly below about 43%
Hits are given with their value; - = inactive; ? = inconclusive; . = not tested or not shown; ! = not active in a repeat. The list is not random: actives were taken first. Their share in the collection is about 13%.

SMILES	HCV inhibitor	LASV entry inh	Marburg entry inh	FMDV inh	Cycloheximide cs	Shiga inhibitor
CCC(=O)N1c2ccccc2CC1C(=O)NCc1ccccc1C (stereo unspecified)	.	-	.	-	.	.
NS(=O)(=O)c1ccc(CCNC(=O)c2cccc3ccccc23)cc1	-	-	-	-	-	-
O=C(Nc1cnn(Cc2ccc(Cl)c(Cl)c2)c1)C12CC3CC(CC(C3)C1)C2	?	?	13µM	-	-	-
Cc1cc(-c2cccc([N+](=O)[O-])c2)nc2ccccc12	?	?	-	-	-	-
Cc1cc2n(n1)C(c1ccccc1)Nc1ccccc1-2 (stereo unspecified)	25µM	?	-	-	-	-
CCOC(=O)NC(=O)CSc1nc2ccc(OCC)cc2[nH]1	-	-	-	-	-	-
CC(=O)OC[C@H]1O[C@H](CC=NOC[C@@H](C)[C@H](OCc2ccccc2)C(C)C)C=C[C@@H]1OC(C)=O	.	.	-	.	.	.
Cc1ccc(CS(=O)(=O)CCC(=O)O)cc1	-	.	.	-	-	-
COc1cccc(C=Nc2cccc3c(=O)[nH][nH]c(=O)c23)c1O	-	.	.	-	24	60
CCOC(=O)c1ccc(N=Nc2c(C)[nH]n(-c3ccccc3)c2=O)cc1	-	.	.	-	-	-
CC(C)C(=O)OCC(=O)Nc1ccc(N=Nc2ccccc2)cc1	-	?	?	-	31	46
O=C1C=C(Nc2ccc(O)cc2)C(=O)c2ccccc21	?	?	?	-	44	68
O=Cc1ccc(-c2ccc(C(=O)O)cc2)o1	-	.	.	-	34.7	88.0
NC(=O)CCN(C1CCCCC1)S(=O)(=O)c1cccc2nsnc12	-	-	-	-	-	-
O=C1CC(N2CCN(C/C=C/c3ccccc3)CC2)C(=O)N1CCc1ccccc1 (stereo unspecified)	?	-	?	.	-	-
CC(C)CCNC(=O)C(c1ccco1)N(Cc1cccs1)C(=O)Cn1nnc2ccccc21 (stereo unspecified)	-	?	-	-	-	-
CCCCNC(=O)C1(C)CCN1C(=O)c1ccc(OC)c(F)c1 (stereo unspecified)	.	.	.	-	.	.
CCOC(=O)N1CCN(C(=O)c2cc3cc(C)ccc3[nH]2)CC1	-	.	.	-	-	-
COc1cccc(OCc2cc(C(=O)N3CCN(c4ccccc4OC)CC3)no2)c1	?	.	.	-	29	70
COc1ccc(/C=N/Nc2nc3ccccc3o2)cc1O	-	?	?	-	35.6	-
Clc1cccc(Cl)c1CO/N=C/c1c(-c2ccccc2)nc2n1CCS2	?	?	20.6µM	-	-	-
O=c1c(-c2ccc(Cl)cc2)c[nH]n1-c1ccccc1	-	.	.	-	25	78
C[C@H](NS(=O)(=O)c1ccccc1)C(=O)OCC(=O)NC(=O)Nc1ccc2c(c1)OCCO2	-	-	?	-	74	86
N#Cc1ccc(CSc2nnc(Nc3ccccc3)s2)cc1	?	-	-	-	-	-
CCOc1cccc(-c2nn3c(-c4ccco4)nnc3s2)c1	-	-	-	-	-	-
SMILES	HCV inhibitor	LASV entry inh	Marburg entry inh	FMDV inh	Cycloheximide cs	Shiga inhibitor
CCCCCCCOC(=O)c1ccc(OC(=O)c2cccnc2)cc1	-	-	-	.	16.4	-
COc1cc(OC)c2ccc(=O)oc2c1C(CC(=O)N1CCCC1)c1ccc(N(C)C)cc1 (stereo unspecified)	-	.	.	-	22!	-
Cc1ccc2c(COC(=O)c3ccccc3Br)cc(=O)oc2c1	?	-	?	-	34	98
CN(C)C(=O)c1nnsc1Sc1ccc(Cl)cc1	-	-	?	-	26	51
CCOc1ccc(-c2csc(NC(=O)c3ccco3)n2)cc1	-	.	.	-	39	-
CC(=O)c1c(C)oc2ccc(OCc3ccccc3)cc12	?	.	.	-	31	63
Nc1c(C(=O)Nc2ccc(S(=O)(=O)N3CCCC3)cc2)sc2nc3cc4c(cc3cc12)CCC4	?	?	?	-	27	22
COc1cc(CN2CCCC(C(=O)c3ccccc3SC)C2)cc(OC)c1 (stereo unspecified)	11µM	.	.	-	-	-
CSCCC(NS(=O)(=O)c1ccc(C)cc1)C(=O)NNC(=O)c1csc(N2CCOCC2)n1 (stereo unspecified)	-	.	.	-	-	-
CCOC(=O)CNC(=O)CSc1ccc(-c2nc3ccccc3[nH]2)cn1	-	-	-	-	-	-
COc1ccc(-c2csc(NC(=O)Cc3ccccc3F)n2)cc1OC	10µM	.	?	-	-	-
Cc1ccc(C(=O)COC(=O)c2cn3ccccc3n2)cc1	-	.	.	-	42.2	-
CC(C)[C@H](NC(=O)c1cccc(CN(Cc2ccccc2)C(=O)/C=C/c2ccccc2)c1)C(=O)O	-	-	-	-	.	.
CN1CCCC1CN1CCCC1 (stereo unspecified)	.	.	.	-	.	.
Cc1cc(C)c(C(N)=O)c(SCC(=O)c2cc(C)c(C)cc2C)n1	?	-	-	?	-	-
O=C(Nc1cc(Cl)cc(Cl)c1)Nc1cnccn1	-	.	.	-	-	-
COC(=O)[C@H]1[C@H]2C[C@@H]3c4[nH]c5cc(OC)ccc5c4CCN3C[C@H]2C[C@@H](OC(=O)c2cc(OC)c(OC)c(OC)c2)[C@@H]1OC	?	7.3µM	10.3µM	-	.	.
COc1ccc(C(=O)Nc2nc(N)n(-c3ccccc3)n2)cc1	-	-	-	-	-	-
CC(=O)Nc1sc(N/N=C\c2ccco2)nc1-c1cccs1	-	-	-	-	12	-
O=C(CSc1nc2ccccc2s1)N/N=C/c1cc([N+](=O)[O-])ccc1O	-	-	-	-	17	40
C/C(=N\Nc1ccc(F)cc1F)c1ccc(F)cc1	.	.	-	.	-	-
Cc1ccc(C(=O)NNC(=O)c2cccc3ccccc23)cc1	-	-	-	-	.	.
O=C(O)c1ccc(S(=O)(=O)N[C@H](Cc2ccc(C(F)(F)F)cc2)C(=O)O)cc1	.	.	.	.	-	-
CCOC(=O)C1(CC2CCCCO2)CCN(C(=O)Nc2ccccc2)CC1 (stereo unspecified)	-	-	-	-	29	35
Cc1ccccc1C(=O)NC(=S)Nc1ccccc1C(=O)O	-	-	-	-	-	-
SMILES	HCV inhibitor	LASV entry inh	Marburg entry inh	FMDV inh	Cycloheximide cs	Shiga inhibitor
CCOc1cc(CNCCc2ccc(S(N)(=O)=O)cc2)ccc1OCc1ccccc1	13µM	?	6.5µM	?	-	-
Cn1c(N)c(N=Cc2ccccc2)c(=O)n(C)c1=O	-	-	-	-	.	.
O=c1[nH]cc(N=Cc2cc(Cl)cc(Cl)c2O)c(=O)[nH]1	-	.	.	-	-	-
Cc1ccc(CNC(=O)Cn2cccc2)cc1	-	.	.	-	-	-
O=C(Cc1ccccc1)c1ccccc1C(=O)N1CCCCC1	3.2µM	-	?	-	-	-
COc1cc(OC)cc(-c2c(-c3ccc(F)cc3)c3cc(-c4ccc(SC)cc4)ccc3n2C)c1	-	.	.	-	.	.
O=C(Nc1ccc(-c2cc(C(F)(F)F)nn2-c2ccccc2)cc1)c1cccc(F)c1	.	?	?	-	.	.
C=CC[C@H](CC(=O)NCCO)C(=O)N[C@@H](C)COC(=O)[C@@H](CC=C)CC(=O)OC(C)(C)C	-	.	.	-	.	.

Source: PubChem (National Center for Advancing Translational Sciences (NCATS))
